PubChem BioAssay AID1878 (Sanford-Burnham Center for Chemical Genomics, 2009)
In all, about 1,000 compounds went through this assay and about 200 (20%) were called active. The list is a sample of the results. Measured potencies and affinities stand elsewhere. Unmarked numbers belong to inactive results. No stated cut-off is given here; in the data, active means inhibition above about 55%; inactive means the rest.

target: Dual specificity protein phosphatase 3 (Homo sapiens) (UniProt P51452); test: VHR1 phosphatase inhibitors, biochemical (AID 1878); details: recombinant VHR phosphatase, fluorogenic substrate; at 13.3 µM; stronger effect = higher value
Sequence (P51452 whole entry, looked up): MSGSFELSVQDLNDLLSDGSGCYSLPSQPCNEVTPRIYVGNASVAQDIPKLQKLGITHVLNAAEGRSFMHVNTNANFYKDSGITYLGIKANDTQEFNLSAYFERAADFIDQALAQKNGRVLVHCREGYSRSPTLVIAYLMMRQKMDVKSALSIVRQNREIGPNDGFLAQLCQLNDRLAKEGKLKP

Row | Compound | inhibition
1 | OCCC1CCCCN1CC(O)COCc1ccc(Cl)cc1 (centres undefined) | -7.1%
2 | COc1ccc(OC)c(-c2csc(NC(=O)Cc3ccc(F)cc3)n2)c1 | 0.5%
3 | CCN1CCN(CCCNC(=O)CN2C(=O)c3cccnc3Oc3ccc(Cl)cc32)CC1 | 14%
4 | Cn1c(/C=C/c2ccc(Cl)cc2Cl)c([N+](=O)[O-])c(=O)n(C)c1=O | 20.2%
5 | COC(=O)c1sccc1NC(=O)Nc1ccc(C)cc1C | -7.1%
6 | O=C(COc1ccc2c(-c3ccccc3)cc(=O)oc2c1)Nc1cccnc1 | 92.7% (active)
7 | O=C(COc1ccc(S(=O)(=O)N2CCOCC2)cc1)N1CCN(c2ccccc2)CC1 | 7.2%
8 | NS(=O)(=O)c1ccc(NC(=O)c2cccc(N3C(=O)c4ccccc4C3=O)c2)cc1 | 93.1% (active)
9 | CCN(CC(=O)Nc1ccc2c(c1)OCCO2)C(=O)COc1ccc(C)cc1 | 7.4%
10 | Cc1ccc(NC2CCCN(C(=O)c3ccccn3)C2)cc1C (centres undefined) | -5.3%
11 | Cc1c(Cl)cccc1NC(=O)c1cccc(OC(F)F)c1 | 29.2%
12 | Nc1nonc1-c1nc2ccccc2n1CC(=O)N/N=C/c1ccc(-c2cccc(C(=O)O)c2)o1 | 73.2% (active)
13 | Cc1ccc(N2C(=O)c3ccccc3C2=O)nc1 | -3.1%
14 | CC1CCCC(C)N1/N=C/c1ccc(O)c(O)c1 (centres undefined) | 2.9%
15 | O=C(NC1=NN(c2ccccc2)CC1)Nc1ccccc1F | -3.5%
16 | CCc1ccc(/C=C/c2c([N+](=O)[O-])c(=O)n(C)c(=O)n2C)cc1 | 3.6%
17 | O=C(c1ccccc1)C1CCN(C(=O)c2ccc(Cl)cc2)CC1 | -17.9%
18 | CSc1ncc(C(=O)Nc2cc(C)ccc2C)c(C)n1 | -5.1%
19 | CC(C)(C)CC(=O)Nc1ccc(-c2nnc3n2CCCCC3)cc1 | 27.9%
20 | C/C(=N\NC(=O)c1cc(O)cc(O)c1)c1ccc(NC(=O)Cc2ccccc2)cc1 | 96.6% (active)
21 | CN(c1ccccc1)S(=O)(=O)c1nnc(NC(=O)C2CCCCC2)s1 | -1.3%
22 | OCCC1CN(Cc2ccc(F)cc2)CCN1CCc1ccccc1 (centres undefined) | -5.4%
23 | COC(=O)c1ccc(NS(=O)(=O)c2ccc3c(c2)n(C)c(=O)n3C)cc1 | -7.8%
24 | CC(C)(C)OC(=O)NCC1CCN(S(=O)(=O)Cc2ccccc2)CC1 | -7.1%

Row | Compound | inhibition
25 | Cc1ccccc1NC(=O)c1cccc(NC(=O)c2ccco2)c1 | -9.7%
26 | C=CCn1c(SCC(=O)c2c(C)[nH]c3ccccc23)nnc1-c1ccncc1 | 35.6%
27 | CC(C)Cn1c(C23CC4CC(CC(C4)C2)C3)n[nH]c1=S | 10%
28 | COc1ccccc1N1CCN(C2CCCN(C(=O)CCC(=O)N(C)C)C2)CC1 (centres undefined) | -13.2%
29 | O=C(CSc1nc(-c2ccc(F)cc2)nc2c1Cc1ccccc1O2)Nc1cccc(C(=O)O)c1 | 96.6% (active)
30 | O=C(Cc1ccccc1)Nc1ccc(C(=O)Nc2ccc(O)cc2)cc1 | 1.2%
31 | COc1ccc(NC(=O)CSc2ccc3nnc(CCNC(=O)c4ccccc4)n3n2)cc1 | -4.5%
32 | CCCN1CCC(=O)N([C@H](CSc2ccccc2)CC(C)C)CC1 | -3.5%
33 | O=C(NCCc1cnc[nH]1)Nc1cccc(C(F)(F)F)c1 | -4.7%
34 | O=C(O)CCCN1C(=O)c2ccccc2Sc2ncccc21 | 2.1%
35 | O=C(CCCCCN1C(=O)[C@@H]2Cc3ccccc3CN2C1=O)Nc1ccccc1F | 11%
36 | CN(C)c1ccc(C(=S)N2CCN(Cc3ccccc3)CC2)cc1 | 56.8% (active)
37 | Cn1cnc(S(=O)(=O)N2CCN(c3ccc(F)cc3)CC2)c1 | -8%
38 | COCCCN(CC(=O)Nc1ccc(N2CCOCC2)cc1)S(=O)(=O)c1ccc(Cl)cc1 | -3.7%
39 | COc1cccc(NC(=O)CN(C)S(=O)(=O)c2ccc3[nH]c(=O)oc3c2)c1 | 9%
40 | Cc1ccc(Oc2coc3cc(O)ccc3c2=O)cc1 | 1%
41 | CSc1nsc2nc(=O)c(/C=C3\C(C)=Nc4ccccc43)c(N)n12 | 7.5%
42 | O=C(CCNC(=O)N1CC(=O)Nc2ccccc21)Nc1cccc(Cl)c1 | 2%
43 | Cn1nc(C(=O)NCCCN2CCCCC2)c2c1-c1ccccc1S(=O)(=O)C2 | -6.6%
44 | CCCN1CCN(CCNC(=O)Nc2cc(C)ccc2C)CC1 | -9.3%
45 | COc1ccc(NC2CCCN(C(=O)c3ccc(CSC)o3)C2)cc1OC (centres undefined) | 20.5%
46 | O=C(Nc1ccc(N2CCCCC2)cc1)c1ccc([N+](=O)[O-])o1 | 14.3%
47 | CCCCNC(=O)CCc1c(C)nc2c(c(C)nn2-c2ccccc2)c1C | -6.7%
48 | Cc1ccc2nc(N3CCN(C)CC3)c(C=O)c(=O)n2c1 | 2.4%

Row | Compound | inhibition
49 | CCOc1ccc(C(=O)NC2CCN(CC(=O)NCc3ccccc3)CC2)cc1 | -7.3%
50 | Cc1cc(-n2c(SCC(=O)NCCC3=CCCCC3)nc3n[nH]c(C)c3c2=N)ccc1Cl | 15.1%
51 | COc1cc(-c2c(NC(=O)c3ccco3)oc3ccccc3c2=O)cc(OC)c1OC | -9.9%
52 | COc1ccc(C(=O)CCC(=O)Nc2ccc(N3CCCCC3)cc2)cc1OC | -1.2%
53 | NC(=O)c1ccc(NC(=O)CS(=O)(=O)c2cn(CC(=O)N3CCCC3)c3ccccc23)cc1 | -13.4%
54 | CSCC(C)N1CCC(N2CCC(C(=O)NCc3ccccn3)CC2)CC1 (centres undefined) | -9.9%
55 | COc1ccc2c(c1)c(C(=O)N/N=C/c1ccc(OC)c(OC)c1)c(C)n2C | -4.6%
56 | Cc1cc2c(cc3c(=O)n(CC(=O)NCCCN4CC(C)CC(C)C4)ncn32)s1 (centres undefined) | -3.8%
57 | Cc1ccc(NC(=O)CCC(=O)c2ccc(Br)cc2)cc1 | 8.7%
58 | O=C(Cn1ncc2c([nH]c3ccccc32)c1=O)N1CCOCC1 | 16.5%
59 | CN(C)S(=O)(=O)c1ccc(C(=O)N2CC(=O)Nc3ccc(F)cc3C2c2ccc(F)cc2)cc1 (centres undefined) | 26.6%
60 | COc1cc(NC(=O)CN2C(=O)COc3ccc(S(=O)(=O)N4CCCCC4)cc32)cc(OC)c1 | -1.8%
61 | Cc1ccc(-c2nc3ccccc3s2)cc1NC(=O)c1cc(-n2cnnc2)ccc1Cl | 63.4% (active)
62 | CCCCN(CCCC)CCNC(=O)CN1C(=O)COc2ccc(S(=O)(=O)N3CCOCC3)cc21 | -18%
63 | CC1CCCN(CCCNC(=O)C2CC(=O)N(CCc3ccccc3)C2)C1 (centres undefined) | -5.4%
64 | c1cc(-c2nnc3sc(C4CCCCC4)nn23)ccn1 | -3.4%
65 | O=C(CCc1nnc2ccc(NCc3ccccc3)nn12)NC1CCCCC1 | 4.6%
66 | c1ccc(NC2=NCCCS2)cc1 | -2.2%
67 | COc1ccc(Cl)cc1-n1c(=S)sc2c(=O)n(-c3ccc(F)cc3)c(SCC(=O)O)nc21 | -3.3%
68 | Cc1cc(C)cc(N2CC(O)=C(c3nc4ccccc4c(=O)[nH]3)C2=N)c1 | 60.5% (active)
69 | Cc1cc(NC(=O)CCCN2C(=O)/C(=C\c3cccs3)SC2=S)no1 | -12%
70 | CCC(=O)N1CCN=C1SCc1cccc(F)c1 | 0.5%
71 | CC(C)C(=O)N1CCC(n2nccc2NC(=O)CCc2ccccc2)CC1 | -2.1%
72 | CC(c1ccccc1)N1CCn2c(nc3cc(NC(=O)NC4CCCCC4)ccc32)C1 (centres undefined) | -21.4%

Row | Compound | inhibition
73 | O=C1NN(c2ccccc2)C(=O)/C1=C\c1ccccc1 | 5.2%
74 | Cc1ccc(N=Nc2cc(C)ccc2O)c(C)c1 | 0.1%
75 | COc1ccc(-c2ccnc3[nH]n(-c4ccccc4)c(=O)c23)cc1 | 7.3%
76 | COc1ccc(Cl)cc1NC(=O)C/C(C)=N/NC(=O)c1ccc(O)cc1 | -3.4%
77 | CCOc1ccccc1N(C(=O)c1ccco1)C(C(=O)NC1CCCC1)c1cccs1 (centres undefined) | 14.1%
78 | CCOC(=O)c1sc(=NC(=O)c2c(F)cccc2F)n(C)c1C | 26.7%
79 | O=S1(=O)N(Cc2ccccc2F)CCCN1Cc1c(F)cccc1Cl | 44.5%
80 | CCC(Sc1nnc(-c2ccco2)n1C)C(=O)Nc1nnc(C)s1 (centres undefined) | -1.6%
81 | Cc1ccc2oc(C(=O)N3CCN(C)C[C@@H]3C(C)C)c(C)c2c1 | -13.8%
82 | Cc1sc2ncn(CC(=O)N3CCCC(C)C3)c(=O)c2c1S(=O)(=O)N1CCCCC1 (centres undefined) | 7.1%
83 | COc1cc(Cl)ccc1OCc1cc(C(=O)NCC(C)c2ccccc2)no1 (centres undefined) | 11.7%
84 | Fc1cc(F)nc(NCc2ccccc2)n1 | 8.1%
85 | CC(=O)NCCc1nc2cc(NC(=O)c3ccc([N+](=O)[O-])cc3)ccc2n1C | -5.3%
86 | COc1cccc(CNCCc2ccc3c(c2)OCO3)c1OC | 26.4%
87 | CC(C)(C)NC(=O)N1CCN(c2ncccc2C(F)(F)F)CC1 | -1.3%
88 | Cc1ccc(S(=O)(=O)N(C)C)cc1NC(=S)N(C)C1CCN(C)CC1 | -3.6%
89 | CN(CCO)CCOCCOc1cccc2ccccc12 | -15.7%
90 | CC(C(=O)NCCCc1ccccc1)n1cccc1C(=O)c1ccccc1 (centres undefined) | 17.1%
91 | CCC(=O)N1CCc2cc(S(=O)(=O)NCCc3ccc(S(N)(=O)=O)cc3)ccc21 | 0.3%
92 | CCc1cc(=O)oc2c(C)c(OCC(=O)NCCCN3CCOCC3)ccc12 | 3.5%
93 | Cc1ccc(-c2[nH]ncc2C(=O)c2ccccc2C)c(O)c1 | -9%
94 | Cc1cc(C(=O)O)ccc1-c1ccc(/C=C2\SC(=O)N(CC(=O)Nc3ccc4c(c3)OCO4)C2=O)o1 | 96.8% (active)
